Screens: PubChem, several laboratories
Efflux pump mplx – antifungal efflux pump inhibition, Nile Red retention; S. cerevisiae Candida pump triplex; inhibition, % at 10 µM; hit rate 0.44% among 330,000;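 active = plate passing quality check with inhibition over a set limit, or well fluorescence over plate mean plus 4 SD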;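 also: Nile Red retained in pooled yeast measured as flow cytometry median fluorescence; higher means more Nile Red kept so more efflux inhibition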
PABP FP inh – PABP-poly(A) binding inhibition. P11940. inhibition, % at 35 µM. hit rate 1% among 290,000. PABP-poly(A) RNA binding, fluorescence polarization;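 also: calls also rest on retests at 20 µM and on dose response follow-up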
PABP1 MLLE inh – blocks PAM2 peptide binding to the PABP1 MLLE domain | P11940 | GST-MLLE / FITC-PAM2 fluorescence polarization | inhibition, % at 20 µM | hit rate 0.36% among 360,000 | AID 588489; in the data active = inhibition above about 35%, passing the limit was not always enough
ALR H2O2 inh – inhibitors of human sulfhydryl oxidase ALR. inhibition, % (no concentration beside the values). P55789. purified ALR, DTT oxidation, H2O2 HRP-luminol luminescence. hit rate 3.8% among 290,000;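 active = mean replicate inhibition above about 79%, with every replicate also reaching it, limit read from the data; inconclusive = only one of the two criteria met; inactive = mean below limit and not every replicate reaching it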
Target sequence (P55789 whole entry, looked up): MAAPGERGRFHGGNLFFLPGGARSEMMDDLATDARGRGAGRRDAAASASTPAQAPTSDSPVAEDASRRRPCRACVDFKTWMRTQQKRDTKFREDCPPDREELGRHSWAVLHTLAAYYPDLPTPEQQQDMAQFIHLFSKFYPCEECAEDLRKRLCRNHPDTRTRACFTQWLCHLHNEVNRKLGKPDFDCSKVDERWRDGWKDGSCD
SUMO HTRF inh – SUMOylation inhibition. hit rate 0.36% among 290,000. inhibition, % at 35 µM. HTRF SUMOylation assay, SAE1/SAE2 + UBC9, in vitro. AID 2006; in the data active = inhibition above about 50%, passing the limit was not always enough; inconclusive = no clear call, values can overlap the other calls
Target sequence (P63279 whole entry, looked up): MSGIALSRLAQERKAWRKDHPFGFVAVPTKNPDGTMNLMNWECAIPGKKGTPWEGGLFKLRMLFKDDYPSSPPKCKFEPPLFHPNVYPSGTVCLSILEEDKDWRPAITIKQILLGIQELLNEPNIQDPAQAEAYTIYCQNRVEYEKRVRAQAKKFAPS
eIF4H inh – inhibitors of RNA binding by human eIF4H. Q15056. eIF4H fluorescence polarization binding assay. inhibition, % at 35 µM. hit rate 0.94% among 290,000. AID 2012;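 also: calls also rest on retests at 20 µM and on dose response follow-up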
Large screens that a line does not name were inactive. Most compounds without a hit are left out; they make up all but 4.7% or so of the library. Unless noted, no rule for the calls is given here.

CN(C)c1ccc(/C=C(\C#N)c2ccccc2)cc1	none (no result: Efflux pump mplx, ALR H2O2 inh)
COC(=O)c1ccccc1NC(=O)CN1CCN(Cc2ccccc2)CC1	none
N#CCC(=O)Nc1ccc(C(=O)OCC(=O)NC(=O)Cc2ccccc2)cc1	ALR H2O2 inh 99 (no result: PABP FP inh, SUMO HTRF inh, eIF4H inh)
O=C(Nc1ccc(N2CCOCC2)cc1)c1ccc2nc(-c3ccco3)c(-c3ccco3)nc2c1	none (no result: ALR H2O2 inh)
O=C(O)c1ccc(Cl)c(S(=O)(=O)N(Cc2ccccc2)c2ccccc2)c1	none
COc1cc(-c2nc3cnccn3c2Nc2ccc(C)cc2)ccc1O	ALR H2O2 inh 99.5
CCOC(=O)c1c(C)n(C(=O)c2ccco2)c(=O)n1C(=O)c1ccco1	ALR H2O2 inh 97
CCOC(=O)C1(C)CCCCCN1C(=O)c1ccc(C(=O)OC)cc1 (stereo unspecified)	none (no result: Efflux pump mplx, PABP FP inh, ALR H2O2 inh, SUMO HTRF inh, eIF4H inh)
Fc1ccccc1Nc1n[nH]c(=S)s1	ALR H2O2 inh 99
CCc1cccc(CC)c1NC(=O)COC(=O)c1cccc(-c2ccc(OC(C)=O)cc2)c1	eIF4H inh active
Cc1ccc2nc3c(cc(C(=O)NCc4ccco4)c(=N)n3C3CCCC3)c(=O)n2c1	PABP FP inh inconclusive, eIF4H inh inconclusive
COCCn1c(SCC(=O)Nc2ccccc2OC)nc2ccccc2c1=O	none
c1csc(-c2nn3c(Cn4nnc5ccccc54)nnc3s2)c1	none
COc1ccc(Cl)cc1N1C(=O)/C(=C\c2sccc2C)N=C1SCC(=O)NC1CC1	ALR H2O2 inh 81
COc1ccccc1N1CCN(Cc2cc(=O)oc3cc(C)ccc23)CC1	none (no result: Efflux pump mplx, PABP FP inh, ALR H2O2 inh, SUMO HTRF inh, eIF4H inh)
Cc1nc(-c2cccc(S(=O)(=O)N3CC(C)CC(C)C3)c2)cs1 (stereo unspecified)	none
c1ccc(C2Oc3ccccc3C3CC(c4cccs4)=NN32)cc1 (stereo unspecified)	ALR H2O2 inh 97.7
Cc1ccc(Sc2ncccc2COC(=O)NC(C)C)cc1	PABP FP inh 53, eIF4H inh active (no result: ALR H2O2 inh)
CCC(=O)/C=C1/Sc2ccc(OC)cc2N1CC	ALR H2O2 inh 77
CN(CCN1CCOCC1)C(=O)c1cc(COc2ccc(F)c(F)c2)on1	none
O=C(N/N=C/c1cc(Br)c(Br)o1)C(O)c1ccccc1 (stereo unspecified)	eIF4H inh 63
O=C(CSc1nccn1Cc1ccccc1)Nc1ccccc1	ALR H2O2 inh 99.7
CCOC(=O)N1CCN(C(=O)Cc2ccc(Cl)cc2)CC1	ALR H2O2 inh 96.1
C#CCOCCOCCOCCNc1nc(N2CCN(C(=O)CCCCCCCCCCNC(=O)[C@H](CCCCN)n3cc(CCO)nn3)CC2)nc(N2CCN(C(=O)CCCCCCCCCCNC(=O)[C@H](CCCN=C(N)N)n3cc(C[C@@H](C)CC)nn3)CC2)n1	none (no result: PABP FP inh, SUMO HTRF inh, eIF4H inh)
C=CCn1c(N)c(C(=O)OC(C)(C)C)c2nc3ccccc3nc21	SUMO HTRF inh 98 (no result: Efflux pump mplx, ALR H2O2 inh)
CN/N=C/c1ccc(C#N)cc1	ALR H2O2 inh 99
Nc1ccccc1SCc1cn2cccnc2n1	ALR H2O2 inh 97.7
CC(C)CN=Cc1c(O)c([N+](=O)[O-])cc2oc3c(c12)CCCC3	eIF4H inh inconclusive
COc1ccc(C2=CC(c3sccc3C)n3nnnc3N2)cc1 (stereo unspecified)	none
Cc1ccc2c(c1)CCCN2S(=O)(=O)c1cccc(C(=O)Nc2ccccc2C(=O)O)c1	ALR H2O2 inh 98.1
COCCOC(=O)C1=C(C)NC(=O)NC1c1c(Cl)nc2ccccn2c1=O (stereo unspecified)	PABP1 MLLE inh 41
CC1(C(=O)NCc2ccc(C(F)(F)F)cc2)CCN1C1Cc2ccccc2C1 (stereo unspecified)	none (no result: Efflux pump mplx, PABP FP inh, ALR H2O2 inh, SUMO HTRF inh, eIF4H inh)
CCOC(=O)C(=NC1CCS(=O)(=O)C1)NNc1ccccc1Cl (stereo unspecified)	ALR H2O2 inh 98.7
N#Cc1c(N)sc(=S)c2c1CCCCC2	eIF4H inh inconclusive
N#C/C(=C\c1cccn1-c1ccccc1)C(=O)NC1CCCCC1	none
Cc1cc(C)c(NS(=O)(=O)c2ccc3c(c2)oc(=O)n3C)c(C)c1	none (no result: Efflux pump mplx, PABP FP inh, ALR H2O2 inh, SUMO HTRF inh, eIF4H inh)
CCOc1ccccc1/C=C(\C#N)C(=O)NC1CC1	none (no result: PABP FP inh, SUMO HTRF inh, eIF4H inh)
COc1ccc(C(=O)COC(=O)c2sccc2C)cc1OC	none (no result: PABP FP inh, SUMO HTRF inh, eIF4H inh)
N#C/C(=C\c1ccc(O)c(O)c1)C(=O)Nc1ccccc1	ALR H2O2 inh 99 (no result: PABP FP inh, SUMO HTRF inh, eIF4H inh)
COc1cc2c(cc1OC(C)=O)CCCCC2=O	none (no result: Efflux pump mplx, PABP FP inh, ALR H2O2 inh, SUMO HTRF inh, eIF4H inh)
Cc1cc(C)[n+](Cc2ccccc2)cc1C(N)=O	none (no result: PABP FP inh, SUMO HTRF inh, eIF4H inh)
COC(=O)Cc1c(C)nc(SCc2ccccc2)[nH]c1=O	none
O=c1c2c(-c3ccco3)csc2nc(SCc2cn3cccnc3n2)n1-c1ccccc1	PABP FP inh 65.9, eIF4H inh 88.9
CCN(CC)S(=O)(=O)c1ccc(N2CCN(C)CC2)c(NC(=O)COc2ccc(F)cc2Cl)c1	none (no result: PABP FP inh, ALR H2O2 inh, SUMO HTRF inh, eIF4H inh)
COc1ccc(CN(CC(=O)NCc2ccccc2)C(=O)c2csnn2)cc1	none
Nc1ncnc2c1ncn2[C@@H]1O[C@H](CNS(=O)(=O)c2cc(S(=O)(=O)c3ccccc3)cs2)[C@@H](O)[C@H]1O	none (no result: PABP FP inh, ALR H2O2 inh, SUMO HTRF inh, eIF4H inh)
CCc1c(O)nc(SCC(=O)Nc2ccccc2)n(-c2ccccc2C)c1=O	none (no result: Efflux pump mplx, PABP FP inh, ALR H2O2 inh, SUMO HTRF inh, eIF4H inh)
COc1cc(/C=N/N2CCN(Cc3ccc(Cl)cc3)CC2)cc(Br)c1O	ALR H2O2 inh 91
COc1ccc2nc3ccccc3nc2c1N	ALR H2O2 inh 99
Cc1cc(C)nc(Nc2ccc(N3CCOCC3)cc2)n1	ALR H2O2 inh 98.9
O=C(NNS(=O)(=O)c1ccc(F)cc1)c1ccc(S(=O)(=O)N2CCCCC2)cc1	eIF4H inh active (no result: ALR H2O2 inh)
Cc1cccc2nc(CSCc3ccco3)cn12	PABP FP inh 72, PABP1 MLLE inh 44, ALR H2O2 inh 98, eIF4H inh 76
CCCCn1c(NCc2ccc(N(C)C)cc2)nc2ccccc21	ALR H2O2 inh 88
Cc1cc(C)nc(N/N=C/c2ccc(N3CCOCC3)cc2)n1	ALR H2O2 inh 97.3
COc1ccc(-c2oc3ccccc3c2C#Cc2cncn2C)cc1	none (no result: PABP FP inh, SUMO HTRF inh, eIF4H inh)
Cc1nn2cc(-c3ccc(N)cc3)nc2s1	ALR H2O2 inh 98
Nc1ncc2c(n1)-c1ccoc1CC2	ALR H2O2 inh 89.2
COc1cc(CNCc2ccccn2)ccc1OCc1cccc(Cl)c1	none
COc1cc(/C=N\NC(=O)CNC(=O)C2COc3ccccc3O2)ccc1O (stereo unspecified)	ALR H2O2 inh 98
COC(=O)c1cc(C(=O)OCC(=O)NC(=O)c2ccccc2)cc([N+](=O)[O-])c1	none (no result: PABP FP inh, SUMO HTRF inh, eIF4H inh)
O=c1c2cc(N3CCOCC3)ccc2[nH]c(=S)n1Cc1ccco1	PABP FP inh 57, eIF4H inh 91
CC1=NN(c2ccc(Cl)c(C(=O)O)c2)C(=O)/C1=C\c1ccc(-c2ccc(C(=O)O)cc2)o1	SUMO HTRF inh 82, eIF4H inh 52 (no result: Efflux pump mplx, ALR H2O2 inh)
